Bioassay records from PubChem.
ALDH1A1 inh: inhibitors of human aldehyde dehydrogenase 1A1; P00352; Potency, µM (top dose mostly 75.3 µM), for the others: at the top dose activity, negative = inhibition, most hits filed as inhibitors; Purified ALDH1A1, NADH fluorescence, propionaldehyde substrate; AID 1030; 220,000 tested, 7.3% active; active = well fitted inhibition curve with a large enough effect, not every such curve was filed as active; inconclusive = small, poorly fitted or top-dose-only effect, or another doubt; inactive = no such curve, though single readings can be large or run the other way;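 note: plate controls were no enzyme wells and a reference inhibitor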
Tau fibril ThT: tau fibrillization inhibition (ThT binding); P10636; recombinant tau K18 P301L, heparin-induced fibrillization, ThT fluorescence; Potency, µM (titrated, usually from 57.4 µM), for the others: top-dose activity, negative = inhibition, usual class: inhibitors; 270,000 tested, 2.1% active; AID 1460; note: nearly all actives have a fitted effect of over 55% in size
Target sequence (P10636 561-689 P618L limits assumed): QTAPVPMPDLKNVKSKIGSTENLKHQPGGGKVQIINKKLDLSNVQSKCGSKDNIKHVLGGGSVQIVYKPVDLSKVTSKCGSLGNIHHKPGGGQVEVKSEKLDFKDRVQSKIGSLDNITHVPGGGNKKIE
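K18 P301L tau (15 uM + 0.24 uM Alexa 594-tagged), heparin 20 uM, NaOAc pH 7, 6 h 37 C; ThT 30 uM, 1 h RT, ex 450/em 510 nm.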
Tau fluor counter: counter-screen for tau fibril formation inhibitors | Potency, µM (highest dose often 57.7 µM), for the others: top-dose activity change, negative = decrease | tau K18 P301L (four-repeat tau fragment) Alexa594 fluorescence, heparin fibrillization | 280,000 tested, 0.93% active; note: nearly all actives have a fitted effect of over 55% in size
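Human K18 P301L tau (15 uM unlabeled plus 0.24 uM Alexa 594-labeled, final) in 100 mM sodium acetate pH 7 was mixed with compound and 20 uM heparin and incubated 6 hr at 37 C.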
HPGD block: blocks human HPGD enzyme activity; purified HPGD, NADH fluorescence kinetic, PGE2 substrate; Potency, µM, for inactives: top-dose activity change, negative = inhibition, usual class: inhibitors; 150,000 tested, 4.3% active; active = well fitted inhibition curve with a large enough effect, not every such curve was filed as active; inconclusive = small, poorly fitted or top-dose-only effect, or another doubt; inactive = no such curve, though single readings can be large or run the other way
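20 nM HPGD preincubated 15 min at room temperature with compound in 50 mM Tris-HCl pH 8, 0.01% Tween 20. Started with 1 mM NAD+ and 30 uM prostaglandin E2; NADH fluorescence (360/450 nm) read 5 times over 30-s intervals, last minus first.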
Tau FP inhib: blocks human tau fibril formation measured by polarization. Potency, µM (top dose mostly 57.7 µM), inactives show at the top dose activity, negative = inhibition, actives largely listed as inhibitors. P10636. 280,000 tested, 0.39% active. K18 P301L tau heparin fibrillization, Alexa594 FP, 6 h; note: nearly all actives have a fitted effect of over 55% in size
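Human tau K18 […] P301L fragment, 15 uM unlabeled plus 0.24 uM Alexa 594-labeled tau (final), with compound and 20 uM heparin in 100 mM sodium acetate pH 7; 6 hr at 37 C, then Alexa 594 FP read.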
NPSR antagonist: blocks cAMP signaling of the human neuropeptide S receptor. Potency, µM (doses to about 38.3 µM), without a hit: top-dose activity change, negative = inhibition, actives largely listed as inhibitors. 220,000 tested, 1% active. CHO-NPSR cells, cAMP TR-FRET, antagonist mode; note: nearly all actives have a fitted effect of over 50% in size
Target sequence (Q6W5P4 whole entry, looked up): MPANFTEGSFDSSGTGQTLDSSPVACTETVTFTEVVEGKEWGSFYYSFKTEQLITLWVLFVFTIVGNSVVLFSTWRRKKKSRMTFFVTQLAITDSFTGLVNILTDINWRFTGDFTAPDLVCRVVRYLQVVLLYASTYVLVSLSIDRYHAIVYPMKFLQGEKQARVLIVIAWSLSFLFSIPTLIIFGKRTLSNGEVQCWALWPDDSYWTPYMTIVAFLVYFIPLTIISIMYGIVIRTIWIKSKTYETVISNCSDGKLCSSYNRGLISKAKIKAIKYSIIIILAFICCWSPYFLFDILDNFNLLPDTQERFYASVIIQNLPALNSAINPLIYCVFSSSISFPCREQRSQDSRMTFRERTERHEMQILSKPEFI
* hit, by the source's call; ? = inconclusive; . = no result given; [ ] = dose if it differs, or a comment. Shown are actives, neighbours in structure and some others; about 9.5% of the full set was active somewhere. Unless noted, calls come from the whole dose curve; as a rule, active = well fitted curve in the direction sought with a large enough effect; inconclusive = small, poorly fitted or top-dose-only effect, or another doubt; inactive = no such curve, though single readings can be large; an effect the other way counts as inactive or inconclusive. Unless noted, % is set by controls: 0 for no effect and ±100 for the full control effect; potency is the fitted concentration of half-maximal effect.

SMILES	ALDH1A1 inh	Tau fibril ThT	Tau fluor counter	HPGD block	Tau FP inhib	NPSR antagonist
O=C1CN2CCN(CC2)CC(=O)Nc2ccc(cc2)S(=O)(=O)c2ccc(cc2)NC(=O)CN2CCN(CC2)CC(=O)Nc2ccc(cc2)S(=O)(=O)c2ccc(cc2)N1	1.6µM*	.	.	-14%	.	.
CCCC(=O)N1CCN(c2ccc(NC(=O)c3ccc([N+](=O)[O-])o3)cc2Cl)CC1	18µM*	13µM*	-27%	.	?	4µM*
O=C(CSCc1c(F)cccc1Cl)NCCSCc1ccco1	?	-12%	-12%	.	-2%	-7%
CC(=O)Nc1ccccc1	8%	-1%	-1%	-7%	8%	.
CCN(CC)C1=N/C(=C\c2ccc(OC)cc2)C(=O)N1c1ccccc1	?	?	?	-20%	-2%	-18%
COc1ccc(/C=N/N2CCOCC2)cc1O	3%	-14%	-12%	-8%	-3%	6%
Cc1ccc(S(=O)(=O)/N=C(/NC(=S)Nc2ccccc2)c2ccccc2)cc1	?	-14%	-26%	-26%	-5%	-15%[46.1 µM]
COC(=O)CCSc1cc(NCCOC(C)=O)c([N+](=O)[O-])c2nonc12	14%	11µM*	?	-23%	-10%	-10%
Cc1cc(C(=O)CSc2nc3ccccc3c(=O)[nH]2)c(C)n1C	-4%	?	-19%	22µM*	-12%	-20%[46.1 µM]
O=C(CNC(=O)C(c1ccccc1)c1ccccc1)N/N=C/c1ccc(O)c([N+](=O)[O-])c1	13µM*	?	-18%	-15%	7%	-20%
CN(c1ccccc1)S(=O)(=O)c1ccc(NC(=O)c2cccs2)cc1	1%	-11%	?	.	?	-29%
COc1ccc(-n2ncc(C(=O)NCCN3CCOCC3)c2C2CCN(C(=O)OC(C)(C)C)CC2)cc1	.	-2%	-9%	.	0%	.
COCCn1c(=O)cnc2cnc(OCc3ccccc3)nc21	-3%	.	.	-10%	.	.
O=C(O)C12CC3CC(C1)CC(n1ncc(N4CCN(c5ccccc5)CC4)c(Cl)c1=O)(C3)C2	7.1µM*	-5%	-4%	-5%	-5%	11%
CCCS(=O)(=O)N1CCC(C(=O)NCCOC)CC1	.	?	-12%	.	6%	.
Cn1c(=O)c2sccc2n2c(CCCC(=O)NC3CCCCC3)nnc12	.	7%	2%	.	-1%	.
COc1cccc(N2C(=O)CSC23C(=O)N(CC(=O)Nc2cc(C)ccc2C)c2ccccc23)c1 (stereo unspecified)	.	-17%	-30%	.	-4%	.
Cc1c(C(=O)N2CCCC(C)C2)sc2ncnc(N3CCCCC3C)c12 (stereo unspecified)	13µM*	-6%	-4%	.	-5%	-43%
O=C(O)Cn1cc(C(=S)N2CCCCC2)c2ccccc21	10µM*	?	-10%	.	?	12%
O=S1(=O)C=CC(Nc2ccccc2)C1 (stereo unspecified)	13%	-7%	-1%	-3%	-3%	3%[46.1 µM]
c1ccc(N2CCN(C3CCSC3)CC2)cc1 (stereo unspecified)	18µM*	-11%	3%	-14%	1%	-4%[46.1 µM]
O=C1Nc2ccc(Br)cc2/C1=C/C(=O)c1ccc2c(c1)OCO2	.	25µM*	?	.	12%	?
Cc1ccc(/C=N/NS(=O)(=O)c2ccccc2)o1	-9%	-10%	-4%	-17%	-2%	7%
Cc1ccc(C(=O)NC2CCCCCC2)o1	-4%	-11%	-4%	25µM*	-3%	0%[46.1 µM]
CC1(C)CC(=O)C(C(C2=C(O)CC(C)(C)CC2=O)c2cccs2)C(=O)C1 (stereo unspecified)	-3%	-15%	-10%	.	-4%	-7%[46.1 µM]
SMILES	ALDH1A1 inh	Tau fibril ThT	Tau fluor counter	HPGD block	Tau FP inhib	NPSR antagonist
Cc1nc(NC(=O)c2ccccc2)sc1-c1csc(Nc2cccc(Cl)c2)n1	?	7.9µM*	11µM*[quencher]	?	?	-19%[46.1 µM]
CCc1ccc(NC(=O)CC2C(=O)N(c3cccc(C)c3)C(=O)N2CCC(C)C)cc1 (stereo unspecified)	.	-2%	-23%	.	-11%	.
Cc1ccc(C(=O)NCCNc2ccc(Cl)cc2[N+](=O)[O-])o1	-3%	16µM*	-25%	-21%	-14%	-15%[46.1 µM]
Cc1cc(C)c2c(c1)/C(=C/C(=O)c1ccc(Br)s1)C(=O)N2	-12%	28µM*	20µM*[quencher]	-13%	-13%	-12%[46.1 µM]
COc1ccc(N=C2NC(=O)/C(=C\C=C\c3ccco3)S2)cc1	11µM*	8.9µM*	?	.	?	-37%
CCCc1nnc(NC(=O)c2c(O)c3cccc4c3n(c2=O)CCC4)s1	-5%	-17%	-7%	-12%	0%	-5%[46.1 µM]
C1CCc2nnc(-c3nnc4n3CCCCC4)n2CC1	6%	6%	8%	-8%	-12%	-4%[46.1 µM]
Cc1cn([C@H]2C[C@H](O)[C@@H](CO)O2)c(=O)[nH]c1=O	3%	-6%	-12%	-11%	-5%	.
Cc1ccc(/C(O)=C2\C(=O)C(=O)N(Cc3cccnc3)C2c2ccccc2[N+](=O)[O-])cc1 (stereo unspecified)	7.1µM*	-14%	4%	-7%	-3%	1%
CC1CCN(S(=O)(=O)c2ccc3c(c2)N(CC(=O)NCCN(C)C)C(=O)CS3)CC1	.	2%	-5%	.	-7%	.
N#CCCN(Cc1ccccc1)C(=S)NC(=O)c1ccccc1	14µM*	-5%	-12%	-25%	-5%	7%[46.1 µM]
Cc1ccc(CSCC(=O)NCc2ccc3c(c2)OCO3)cc1	.	-9%	-15%	.	-2%	-7%[7.67 µM]
CCOC(=O)CNC(=O)CSc1nc(-c2ccc(C)cc2)ns1	?	-4%	-6%	.	-3%	3%
CC1(C)CC(=O)c2c(noc2-c2ccccc2)C1	?	-11%	-21%	22µM*	-2%	?
CCCNC(=O)OC[C@@H]1O[C@H](CCO/N=C(\C)CCN2CCCc3nc(C)c(C)cc32)C=C[C@@H]1Oc1ccc(OC)cc1	0%[13.5 µM]	-9%[11.5 µM]	-5%[11.6 µM]	.	3%[11.6 µM]	.
CCN(CC)c1ccc(/C=N/NC(=O)c2c[nH]c3ccccc23)cc1	?	5µM*	13µM*[quencher]	?	7%	-50%
O=C(/C=C/c1ccc(Cl)cc1)Nc1nc(-c2cccs2)ns1	.	7%	-14%	.	?	.
COc1ccc(/C=N/Nc2cc(N3CCCC3)nc(N3CCCC3)n2)cc1	0%	?	?	.	-3%	13µM*
